# Dicer inh – inhibitors of human Dicer processing of pre-microRNA; Q9UPY3; cat-ELCCA pre-miR-21 Dicer processing, chemiluminescence; active compounds read high; z-score at 25 µM; 6% of 47,000 active; in the data active = z-score above about 3, passing the limit was not always enough;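 note: plate controls were vehicle for no effect and no enzyme for full effect; higher signal means more uncleaved substrate so more Dicer inhibition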
# Target sequence (Q9UPY3 whole entry, looked up): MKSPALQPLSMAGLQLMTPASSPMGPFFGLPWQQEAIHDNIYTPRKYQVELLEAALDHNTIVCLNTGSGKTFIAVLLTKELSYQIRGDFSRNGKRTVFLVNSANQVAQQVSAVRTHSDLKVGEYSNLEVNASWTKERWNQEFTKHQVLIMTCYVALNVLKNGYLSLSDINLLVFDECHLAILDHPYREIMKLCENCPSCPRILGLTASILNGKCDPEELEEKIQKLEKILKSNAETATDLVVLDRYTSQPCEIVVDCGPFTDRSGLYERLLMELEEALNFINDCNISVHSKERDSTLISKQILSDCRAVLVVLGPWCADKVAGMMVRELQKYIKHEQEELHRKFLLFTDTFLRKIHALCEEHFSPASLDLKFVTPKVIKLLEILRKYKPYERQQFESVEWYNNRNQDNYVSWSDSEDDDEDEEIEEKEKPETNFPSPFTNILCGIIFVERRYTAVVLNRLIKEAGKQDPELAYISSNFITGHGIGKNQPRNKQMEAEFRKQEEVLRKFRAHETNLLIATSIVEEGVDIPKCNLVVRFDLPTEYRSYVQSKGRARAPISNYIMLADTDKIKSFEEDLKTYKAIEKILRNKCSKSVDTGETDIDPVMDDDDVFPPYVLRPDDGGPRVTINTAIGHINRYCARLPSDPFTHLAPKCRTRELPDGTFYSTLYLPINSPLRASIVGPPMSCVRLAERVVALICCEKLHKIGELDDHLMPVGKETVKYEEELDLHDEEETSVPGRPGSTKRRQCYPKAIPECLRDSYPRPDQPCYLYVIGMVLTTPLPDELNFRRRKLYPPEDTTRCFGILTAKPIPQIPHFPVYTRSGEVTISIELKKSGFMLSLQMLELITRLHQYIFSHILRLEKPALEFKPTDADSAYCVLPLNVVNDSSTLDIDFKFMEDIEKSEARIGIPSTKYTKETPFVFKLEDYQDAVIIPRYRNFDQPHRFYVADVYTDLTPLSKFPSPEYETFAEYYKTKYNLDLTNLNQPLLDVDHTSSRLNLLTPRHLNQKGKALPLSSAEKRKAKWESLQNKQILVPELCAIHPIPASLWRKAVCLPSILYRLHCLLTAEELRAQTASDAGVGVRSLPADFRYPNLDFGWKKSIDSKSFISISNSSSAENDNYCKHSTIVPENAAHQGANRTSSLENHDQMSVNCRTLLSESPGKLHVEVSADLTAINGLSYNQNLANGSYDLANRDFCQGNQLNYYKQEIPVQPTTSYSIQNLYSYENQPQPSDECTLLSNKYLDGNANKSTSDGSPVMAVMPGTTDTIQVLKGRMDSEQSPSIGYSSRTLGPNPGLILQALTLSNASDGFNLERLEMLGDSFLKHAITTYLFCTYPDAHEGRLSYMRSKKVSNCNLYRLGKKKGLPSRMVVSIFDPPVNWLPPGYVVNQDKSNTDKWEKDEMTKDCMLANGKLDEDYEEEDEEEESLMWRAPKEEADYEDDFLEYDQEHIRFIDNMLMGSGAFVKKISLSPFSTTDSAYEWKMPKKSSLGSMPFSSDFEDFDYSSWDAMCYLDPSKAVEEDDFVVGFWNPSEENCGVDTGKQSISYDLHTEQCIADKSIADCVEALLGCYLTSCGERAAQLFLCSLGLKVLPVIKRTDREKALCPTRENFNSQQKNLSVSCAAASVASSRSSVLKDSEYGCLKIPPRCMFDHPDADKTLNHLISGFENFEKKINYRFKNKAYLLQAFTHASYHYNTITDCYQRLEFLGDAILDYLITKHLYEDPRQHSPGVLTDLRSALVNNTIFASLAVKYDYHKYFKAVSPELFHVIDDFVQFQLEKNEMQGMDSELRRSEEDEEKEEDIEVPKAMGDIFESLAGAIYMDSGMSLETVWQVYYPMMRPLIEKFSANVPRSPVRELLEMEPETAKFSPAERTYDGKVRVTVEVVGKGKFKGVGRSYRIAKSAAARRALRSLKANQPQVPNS
# Numbers without * were called inactive. The entries come from a sample that favours hits as a whole.
SMILES,Dicer inh
CCOC(=O)c1c(C)c2c(=O)[nH]cnc2n1-c1ccccc1,-0.11
Cc1ccc2nc(Nc3nc(O)cc(=O)[nH]3)nc(C)c2c1,2.7
O=C(/C=C/c1ccccc1)NC(=S)Nc1cc(C(F)(F)F)cc(C(F)(F)F)c1,-0.04
COc1ccc(-c2nc3n(n2)C(=O)CC(c2cccc4ccccc24)S3)cc1 (configuration not stated),4.2*
CC(C)N(C(=O)CN(C#N)c1nc(N(C)C)nc(N(C)C)n1)c1ccccc1,5.2*
CCOC(=O)C(NC(=O)c1ccccc1Cl)(Nc1cccc(C)n1)C(F)(F)F (configuration not stated),1.9
NC(=O)c1cc(-c2ccccc2)sc1NC(=O)c1ccco1,0.11
CCNc1nc2ccc(Cl)cc2nc1NCC,4.6*
OCCSc1nc2ccccc2n1Cc1ccccc1,-0.6
CCn1cc(CN(C)C(=O)c2cc3n(n2)C(C(F)(F)F)CC(c2ccco2)N3)c(C)n1 (configuration not stated),1.5
Nc1ncnc2nc(SCCC(=O)O)[nH]c12,3.8*
COc1ccc(Nc2ccnc3ccccc23)cc1,3.6*
Cn1c(SCc2ccc([N+](=O)[O-])cc2)nc2sc3c(c2c1=O)CCCC3,0.16
CC[C@H]1OC(=O)[C@H](C)C(O[C@H]2C[C@@](C)(OC)[C@@H](O)[C@H](C)O2)[C@H](C)[C@@H](OC2O[C@H](C)C[C@H](N(C)C)[C@H]2O)[C@](C)(O)C[C@@H](C)CN(C)[C@H](C)[C@@H](O)[C@]1(C)O (some centres not stated),2.3
O=c1c(Cc2ccccc2)c(O)c2ccccc2n1Cc1ccccc1,-1.7
N#CC(=C1SCCS1)S(=O)(=O)Cc1ccco1,-0.54
CCCCOC(=O)COc1ccc2oc(-c3ccc(OC)cc3)cc(=O)c2c1,1
COC(=O)c1sccc1Oc1cc(C(F)(F)F)nc2c(C(=O)OC)scc12,-0.87
Cc1ccc(S(=O)(=O)Oc2cc(C)ccc2C)cc1,-0.61
Cc1ccc2oc(-c3cccc(N)c3)nc2c1,1.5
Nc1ccc(-c2nc3cc4sc(-c5ccc(N)cc5)nc4cc3s2)cc1,-2.1
Cc1cc(C)n(-c2nc3ccccc3nc2N2CCN(S(=O)(=O)c3ccccc3)CC2)n1,-0.81
CCCc1cc(-c2n[nH]c(C)c2-c2ccc(C(=O)OCC)o2)c(O)cc1O,3.9*
CNC(=O)NNc1ccc(-c2csnn2)cc1,0.33
O=C1CC(NCCc2c[nH]c3ccccc23)C(=O)N1c1cccc(Cl)c1 (configuration not stated),0.63
SMILES,Dicer inh
COC(=O)c1sc(OC)cc1OC(=O)c1ccccc1C,0.54
C=CCOc1ccc(CNCCSc2nnnn2C)cc1,0.52
Cc1cc(C)nc(SCC2=NN(c3nc(C)cc(C)n3)C(=O)C2)n1,4*
Cn1c(=O)c2c(nc(NCCc3ccccc3)n2C)n(C)c1=O,1.1
CC1=C(C(=O)Nc2ccc(F)cc2)SCCO1,1
O=C(O)c1c(N2CCCCC2)ccc([N+](=O)[O-])c1N1CCCCC1,-0.06
CCOC(=O)/C(C#N)=C/c1cc(OC)ccc1OC,0.78
CN(CCc1ccccn1)C(=O)Nc1ccccc1,41
CCOC(=O)c1sc(NC(C)=O)nc1C,4.3*
Cc1ccc2nc(-c3cc(N)ccc3Cl)oc2c1,4*
Cc1sc2c(c1C)C(=O)/C(=C\Nc1ccccc1Cl)S(=O)(=O)N2C,4.8*
Cc1ccc(C2Nc3nonc3NC3=C2C(=O)CC(C)(C)C3)o1 (configuration not stated),0.1
O=C(O)C1CC(=O)N(c2cccc(O)c2)C1 (configuration not stated),0.79
CCN(c1cccc2ccccc12)S(=O)(=O)c1ccccc1,0.23
C=CCC(C)(NC1CCCCC1)c1ccccc1 (configuration not stated),-0.58
CCOc1cc(C2C(C(=O)OC)=C(C)NC3=C2C(=O)CC(c2ccccc2)C3)cc(Cl)c1O (configuration not stated),3.7*
Nc1nc2ccccc2n1Cc1ccccc1,-0.02
COc1nc(Nc2ccccc2)nc(OC)n1,-1.6
CCOC(=O)Cn1cnc2sc(C)c(C)c2c1=O,4.9
FC(F)(F)c1cnc(N2CCN(Cc3c[nH]c4ccccc34)CC2)c(Cl)c1,-1.6
Cc1[nH][nH]c(=O)c1C(c1c(C)[nH][nH]c1=O)c1c[nH]c2ccccc12,-6.8
COc1ccc(OC)c(C2SCCN2S(=O)(=O)c2ccc(-c3ccccc3)cc2)c1 (configuration not stated),-0.18
CSc1nc(-c2ccco2)nn1C(=O)c1ccccc1,3.4*
CCOC(=O)CN1C(=O)C(O)(CC(=O)c2ccccc2)c2ccccc21 (configuration not stated),-0.51
CC(C)NC(=O)NNC(=O)Cn1nnc(N2CCCC2)n1,0.58
SMILES,Dicer inh
Clc1ccc(Nc2nc(-c3ccncc3)cs2)cc1,5.6*
O=C(CSCCS(=O)(=O)c1ccccc1)NNS(=O)(=O)c1ccc(Cl)s1,1.4
CN(C)CCCN1C(=O)C(O)=C(C(=O)c2ccco2)C1c1ccccc1 (configuration not stated),-1.1
Cc1c(Cc2ccc(Cl)c(Cl)c2)c(=O)oc2cc(OS(=O)(=O)c3ccc(Cl)cc3)ccc12,1.7
O=C(NCc1ccco1)C1Sc2nnc(-c3ccccc3)n2NC1c1ccc(F)cc1 (configuration not stated),0.08
O=C(CSc1nnc(Cc2cccs2)n1-c1ccccc1)c1c[nH]c2ccccc12,0.35
CCCn1c(=O)c(/C(N)=N/OC(=O)Nc2ccc(Cl)cc2)nn(-c2ccccc2)c1=O,-0.1
CSc1nnc(SCC(=O)c2ccc3c(c2)OCCO3)s1,1.9
CC(C)(C)c1ccc(C(=O)N/N=C(/C(=O)O)c2ccccc2)cc1,0.11
COc1cc(Cl)c(NC(C)=O)c(Cl)c1,1
CCOC(=O)c1cc(-c2ccccc2)sc1NC(=S)Nc1ccccc1,-0.94
Cc1cc2nc3c(c(=O)n2[nH]1)CSC3,-3.2
Cc1cc(=O)oc2c3c4c(cc12)CCCN4CCC3,-0.04
COc1ccc(-c2c(-c3ccc(OC)c(OC)c3)c(C)n(C)c2C)cc1OC,-0.69
O=C(CC1(O)C(=O)N(CCc2ccccc2)c2ccc(Br)cc21)c1cccs1 (configuration not stated),3
COc1ccc(O)c(C2=NN3C(C2)c2cccc(OC)c2OC3c2cccnc2)c1 (configuration not stated),0.4
Cc1cc(C)c2c(N)c(C(N)=O)sc2n1,0.03
CC1=C(C#N)C(c2ccc(F)cc2)C2=C(CC(c3ccccc3)CC2=O)N1 (configuration not stated),1.1
Cc1cc2c(c(Sc3ccc(Cl)cc3)n1)C(=O)N(SC(Cl)(Cl)Cl)C2=O,-1.7
Cc1cc(OC(CN(C)C)CN(C)C)nc2ccccc12,1.3
COc1cc(C(=O)NS(=O)(=O)c2ccccc2C)ccc1Cc1cn(C)c2ccc(NC(=O)OC3CCCC3)cc12,4.3*
COc1ccc(Br)cc1C1SCCN1S(=O)(=O)c1cccc(C)c1 (configuration not stated),2.9
Cc1ccc(-c2cc(C(=O)O)c3ccccc3n2)s1,-0.52
COc1ccc(OCCN)cc1,-0.31
CCOC(=O)c1c(NC(=O)CCC(=O)O)sc2c1CCC(C(C)(C)C)C2 (configuration not stated),-0.72
SMILES,Dicer inh
Cn1cnc2c(nnn2Cc2ccc(Cl)cc2)c1=O,-1.9
CN1CCc2c(sc3c2C(=O)NC(/C=C\c2ccccc2)N3)C1 (configuration not stated),1.4
ClC1=C(CN2CCCCC2)CSc2ccc(Cl)cc21,0.59
Cc1ccc(S(=O)(=O)Nc2nc(-c3ccc(C)c(Cl)c3)c(C)s2)cc1,3.3*
c1ccc(-c2ccc(-c3cnc(-c4ccccc4)o3)cc2)cc1,1.9
COc1cc(C2Nc3cccc4cccc(c34)N2)ccc1OCc1ccccc1,2.9
COC(=O)C1=NOC2C(=O)N(c3ccc(C)cc3)C(=O)C12 (configuration not stated),3.6*
O=C(NCc1ccccc1)NCc1ccccc1,3.6*

# Screening results (PubChem)
